The source made the active and inactive calls. How the calls were made is not given here.
Experiment: placental alkaline phosphatase inhibitors, dose response, counter-screen, biochemical, colorimetric (AID 779)
Conditions: PLAP counter-screen, colorimetric OD read-out

SMILES	IC50
CC(=O)OC1(c2ccc(C)cc2)CN2CCC1c1ccccc12 (stereo not given)	> 50 µM (inactive)
COc1ccc(C(=O)CN2CCOCC2)cc1F	> 50 µM (inactive)
CCCCOP(=O)(OCCCC)/C(C#N)=C(/C)O	> 50 µM (inactive)
CN1/C(=C\C=C\C2=[N+](C)c3ccc4ccccc4c3C2(C)C)C(C)(C)c2ccccc21	> 50 µM (inactive)
Cc1cc(C=C2C(=O)N(C)C(=S)N(C)C2=O)c(C)n1C1CCCCC1	> 50 µM (inactive)

Reference: PubChem BioAssay AID779 (Sanford-Burnham Center for Chemical Genomics, 2007)
